Measurements as given in the supplement of paper PMC10338343.
± gives the standard deviation.

How the values were obtained:
[1] = test system: MILI (PIWIL2) piRISC loaded with L1MC piRNA (26 nt); assay: pre-steady-state target cleavage rate (min^-1); guide: L1MC piRNA 5'p-UAACUAAAUACUAUGCAAGCUGUAGG; higher = faster piRNA-guided slicing of the target
In short: (§1)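 The method was Cleave-'n-Seq, in which uncleaved targets from a transcribed, DNA-blocked target RNA library were sequenced after exposure to active affinity-purified piRISC carrying one synthetic guide, with or without GTSF1 partner protein. Reactions contained 0.1 nM library, 1 nM piRISC and, where present, 500 nM GTSF1 in HEPES–potassium acetate buffer at 33 °C for 0–8 or 0–960 min. Reads were normalised to depth and to weakly complementary targets, three trials were pooled, and k3 was capped at 0.0001 min^-1. The pre-steady-state cleavage rate came from a burst-and-steady-state fit.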

[2] = test system: EfPiwi piRISC loaded with L1MC piRNA (26 nt); assay: pre-steady-state target cleavage rate (min^-1); auxiliary factor: 500 nM Ephydatia muelleri Gtsf1; guide: L1MC piRNA 5'p-UAACUAAAUACUAUGCAAGCUGUAGG; MIWI and MILI are mouse PIWI proteins and EfPiwi is from a freshwater sponge; tags in brackets are library labels; higher = faster piRNA-guided slicing of the target
In short: as §1

[3] = auxiliary factor: 500 nM mouse GTSF1
[4] = auxiliary factor: none (no GTSF1)

Row | Sequence | pre-steady-state target cleavage rate [1, 3] | pre-steady-state target cleavage rate [1, 4] | pre-steady-state target cleavage rate [2]
1 | UCCUGGUACAGCUUGUCAUAGUAUUUAGUUA | 0.19 ± 0.018 | 0.0068 ± 0.003 | 0.00651 ± 0.0024
2 | UCCUGGUACAGCUUGCAUAGUAUUUAGUUC [g2:g24:cont:t1C] | 0.3 ± 0.016 | 0.0117 ± 0.0049 | 0.0096 ± 0.0039
3 | UCCUACUACAGCUUGCAUAGUAUUUAGUUA | 0.294 ± 0.02 | 0.00883 ± 0.0027 | 0.0579 ± 0.018
4 | UCCUGGAACAGCUUGCAAAGUAUUAAGUUA | 0.0867 ± 0.015 | 0.00516 ± 0.0022 | 0.00406 ± 0.003
5 | UCCUGGAAGUGCUUGCAUAGUAUUUAGUUA | 0.127 ± 0.013 | 0.00836 ± 0.0022 | 0.00537 ± 0.0019
6 | UCCUGGUACUGGUUGCAUAGUAUUUAGUUA | 0.162 ± 0.042 | 0.0125 ± 0.0045 | 0.0054 ± 0.0031
7 | UCCUCCUAGAGCUUGCAUUGUAUUUAGUUA | 0.213 ± 0.012 | 0.00709 ± 0.0021 | 0.018 ± 0.0048
8 | UCCUCCUCACAGCUUGCAUAGUAUUUAGUUA | 0.369 ± 0.021 | 0.0102 ± 0.0027 | 0.191 ± 0.046
9 | UCCUGGUAGAGCAUGCAUAGUAUUUAGUUA | 0.196 ± 0.018 | 0.0109 ± 0.0033 | 0.0134 ± 0.004
10 | UCCUGGAACAGGUUGCAUAGUAUUUUGUUA | 0.132 ± 0.018 | 0.00924 ± 0.0022 | 0.00366 ± 0.0015
11 | UCCUGGAUCAGCUUGCAAUGUAUUUAGUUA | 0.0475 ± 0.011 | 0.00413 ± 0.0025 | 0.00462 ± 0.0039
12 | UCCUGGAUGUGCUUGCAUAGUACUUAGUUA | 0.105 ± 0.022 | 0.00413 ± 0.0024 | 0.00522 ± 0.0031
13 | UCCUGGAUCAGCUUGCAUACUAUUUAGUUA | 0.0716 ± 0.011 | 0.0037 ± 0.0021 | 0.0114 ± 0.0021
14 | UCCUGGAUGAGCUUGCAUAGUAUUUAGUUU [g2:g21:cont:t1U] | 0.226 ± 0.011 | 0.0146 ± 0.0035 | 0.0356 ± 0.0098
15 | UCCUGCUACAGCUUCCUUAGUAUUUAGUUA | 0.251 ± 0.025 | 0.00547 ± 0.0019 | 0.00425 ± 0.0019
16 | UCCUGGUACAGCUUGCAUAGUAUUUAGUCA | 0.159 ± 0.032 | 0.00633 ± 0.0029 | 0.00545 ± 0.0021
17 | UCCUGGAUGUCGAUUGCAUAGUAUUUAGUUA | 0.09 ± 0.012 | 0.00748 ± 0.0024 | 0.00712 ± 0.0027
18 | UCCUGCUUCAGCUUGCAUAGUAUAUAGUUA | 0.277 ± 0.025 | 0.00438 ± 0.002 | 0.00887 ± 0.0035
19 | UCCUGGUACAGCUUGCAUAGUAUAUAGUUA | 0.274 ± 0.041 | 0.00795 ± 0.0034 | 0.00533 ± 0.0027
20 | UCCUGCUACAGCUUGGCAUAGUAUUUAGUUA | 0.307 ± 0.051 | 0.00405 ± 0.0027 | 0.00928 ± 0.0031
21 | UCCUGCUAACAGCUUGCAUAGUAUUUAGUUA | 0.307 ± 0.033 | 0.00599 ± 0.0032 | 0.0114 ± 0.0038
22 | UCCUCGAACAGCUUGCAUAGUAUUUAGUAA | 0.242 ± 0.015 | 0.00453 ± 0.0022 | 0.0173 ± 0.0064
23 | UCCUGGAUGUCCUUGCAUAGUAUUUAGUUC [g2:g19:cont:t1C] | 0.0893 ± 0.011 | 0.00931 ± 0.0026 | 0.00867 ± 0.0028

Row | Sequence | pre-steady-state target cleavage rate [1, 3] | pre-steady-state target cleavage rate [1, 4] | pre-steady-state target cleavage rate [2]
24 | UCCUCCUACACGUUGCAUAGUAUUUAGUAA | 0.163 ± 0.022 | 0.00299 ± 0.0029 | 0.00566 ± 0.0027
25 | UCCUCGAUCAGCUUGCAUAGUAUUUAGUAA | 0.269 ± 0.017 | 0.00809 ± 0.0023 | 0.00989 ± 0.0033
26 | UCCUGCUGCAGCUUGCAUAGUAUUUAGUUA | 0.331 ± 0.024 | 0.00762 ± 0.0024 | 0.0729 ± 0.016
27 | UCCUCCUACAGCUUGCAUAGUACUUAGUUA | 0.277 ± 0.018 | 0.00759 ± 0.002 | 0.013 ± 0.0053
28 | UCCUGGUUCAGCUUGCAAAGUAUUUAGUUA | 0.137 ± 0.018 | 0.0176 ± 0.0038 | 0.0681 ± 0.019
29 | UCCUGGAUGAGCUUGCAUAGUAUUUUGUUA | 0.204 ± 0.04 | 0.00454 ± 0.0024 | 0.00491 ± 0.0017
30 | UCCUGCUACAGCUAGGAUAGUAUUUAGUUA | 0.259 ± 0.015 | 0.00677 ± 0.0024 | 0.011 ± 0.0037
31 | UCCUGGAUGAGCUCGCAUAGUAUUUAGUUA | 0.241 ± 0.017 | 0.0047 ± 0.0035 | 0.0143 ± 0.0042
32 | UCCUGCUACAGGAAGCAUAGUAUUUAGUAA | 0.254 ± 0.024 | 0.00762 ± 0.0022 | 0.00302 ± 0.0027
33 | UCCUCCUACAGCUUGCAUGUAUUUAGUUA | 0.0804 ± 0.012 | 0.00283 ± 0.0027 | 0.00924 ± 0.0046
34 | UCCUGGAUCAGCUUGCAUAGUAUUUAGAAA | 0.138 ± 0.022 | 0.00292 ± 0.0023 | 0.00346 ± 0.0016
35 | UCCUGGAUCAGCUUGUAUAGUAUUUAGUUA | 0.301 ± 0.015 | 0.0104 ± 0.0028 | 0.104 ± 0.021
36 | UCCUCCUACACCAUGCAUAGUAUUUAGUUA | 0.243 ± 0.019 | 0.00814 ± 0.0024 | 0.145 ± 0.05
37 | UCCUGGAUCAGCUCUGCAUAGUAUUUAGUUA | 0.246 ± 0.024 | 0.00786 ± 0.0034 | 0.101 ± 0.023
38 | UCCUGGAACAGCUUGGCAUAGUAUUUAGUUA | 0.48 ± 0.097 | 0.00632 ± 0.0027 | 0.0094 ± 0.0031
39 | UCCUCUACAGCUUGCAUAGUAUUUAGUUA | 0.31 ± 0.013 | 0.00953 ± 0.0028 | 0.183 ± 0.045
40 | UCCUGGAUCAGCUUGAAUAGUAUUUAGUUA | 0.247 ± 0.017 | 0.00991 ± 0.0026 | 0.0605 ± 0.015
41 | UCCUGGUACAGCUUUCAUAGUAUUUAGUUA | 0.22 ± 0.042 | 0.0103 ± 0.0032 | 0.00404 ± 0.0023
42 | UCCUGCUAGAGCUUGCAUAGUAAUUAGUUA | 0.19 ± 0.02 | 0.00448 ± 0.0023 | 0.00471 ± 0.0019
43 | UCCUGGAUGACGCUUGCAUAGUAUUUAGUUA | 0.211 ± 0.022 | 0.00493 ± 0.0037 | 0.0537 ± 0.014
44 | UCCUGCUACUCCUUGCAUAGUAUUUAGUUA | 0.262 ± 0.015 | 0.0091 ± 0.0024 | 0.0106 ± 0.004
45 | UCCUGGAACAGCUUGCAAAGUAUUUAGAUA | 0.085 ± 0.014 | 0.00298 ± 0.0022 | 0.0036 ± 0.0024
46 | UCCUGGAUCAGCUUGCAUAGUCUUUAGUUA | 0.191 ± 0.011 | 0.00789 ± 0.0024 | 0.0204 ± 0.0053
